Data from the supplement of paper PMC10849652.
Of roughly 7,900 targets only a part is listed; those with a hit were picked by preference. About 0.6% of all pairs of compound and target were hits.

What was measured:
Assay in all cases: log2 fold change, soluble protein after heating vs DMSO (PISA); higher = thermal stabilisation; K562 cells, 10 uM, 30 min; active = over 0.2 and 3.5 SD of the protein, either way, in both replicates (recomputed)
erlotinib = compound: C#Cc1cccc(Nc2ncnc3cc(OCCOC)c(OCCOC)cc23)c1 [erlotinib]
Method in brief: (§1)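 K562 cells at 2×10^6 cells/mL were treated for 30 min with 10 μM compound, and aliquots were heated for 3 min over 48°C-58°C before pooling. Extraction used PBS with 0.5% NP-40 at 4°C, and soluble protein was the supernatant after 21,000xg for 90 min, measured by TMTpro 16plex LC-MS/MS with channel sums equalised. Thermal stability values, relative to control samples and from duplicates, are log2 fold changes.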

[1] = compound: C/C(=N\NC(=O)C1=CC(=CC=C1)S(=O)(=O)N2CCOCC2)/C3=C(C=CC(=C3)Cl)O
Method in brief: as §1

[2] = compound: C1=CC(=C(C=C1Cl)C2=NC3=NC=CN=C3C(=N2)NC4=CC=NC=C4)F
Method in brief: as §1

[3] = compound: C1=CC(=CC=C1C2=NC3=C(N2)C=C(C=C3)C(=O)N)OC4=CC=C(C=C4)Cl
Method in brief: as §1

[4] = compound: C1=CC2=C(C=CC(=C2)/C=C\3/C(=O)NC(=NCC4=CC=CS4)S3)N=C1
Method in brief: as §1

[5] = compound: C1=CC2=NC=CN=C2C=C1/C=C/3\C(=O)NC(=O)S3
Method in brief: as §1

[6] = compound: C1=CC=C(C=C1)C2=NC(=C(N2)C3=CC=NC=C3)C4=CC(=C(C=C4)Cl)O
Method in brief: as §1

[7] = compound: C1=CC=C2C(=C1)C3=NNC4=CC=CC(=C43)C2=O
Method in brief: as §1

[8] = compound: C1CCN(C1)C(=O)NC2=CC=CC(=C2)NC3=NC=C(C(=N3)NCCC4=CN=CN4)Br
Method in brief: as §1

[9] = compound: C1CN(CCC1(CC2=CC=C(C=C2)Cl)N)C3=NC=NC4=C3C=CN4
Method in brief: as §1

IRAK-1-4 Inhibitor I = compound: C1COCCN1CCN2C3=CC=CC=C3N=C2NC(=O)C4=CC(=CC=C4)[N+](=O)[O-] [IRAK-1-4 Inhibitor I]
Method in brief: as §1

ibrutinib = compound: C=CC(=O)N1CCC[C@@H](n2nc(-c3ccc(Oc4ccccc4)cc3)c3c(N)ncnc32)C1 [ibrutinib]
Method in brief: as §1

[10] = compound: CC(=O)c1cnc2ccc(-c3cc(Cl)c(O)c(Cl)c3)nc2c1N[C@H]1CC[C@H](CN(C)C)CC1
Method in brief: as §1

ralimetinib = compound: CC(C)(C)Cn1c(N)nc2ccc(-c3[nH]c(C(C)(C)C)nc3-c3ccc(F)cc3)nc21 [ralimetinib]
Method in brief: as §1

[11] = compound: CC(C)(O)CC(=O)NCCn1ccc2ncnc(Nc3ccc(Oc4cccc(C(F)(F)F)c4)c(Cl)c3)c21
Method in brief: as §1

[12] = compound: CC(C)C1=C2N=C(C=C(N2N=C1)NCC3=CC=CC=C3)NCCCCCCN
Method in brief: as §1

[13] = compound: CC(C)C[C@@H](C=O)NC(=O)[C@H](CC(C)C)NC(=O)[C@H](CC(C)C)NC(=O)OCc1ccccc1
Method in brief: as §1

pinometostat = compound: CC(C)N(C[C@H]1O[C@@H](n2cnc3c(N)ncnc32)[C@H](O)[C@@H]1O)[C@H]1C[C@@H](CCc2nc3cc(C(C)(C)C)ccc3[nH]2)C1 [pinometostat]
Method in brief: as §1

[14] = compound: CC1=C(C(CC(=O)N1)C2=CC=C(C=C2)C(F)(F)F)C(=O)NC3=C(C=C4C(=C3)C=NN4)F
Method in brief: as §1

[15] = compound: CC1=C(C2=C(C=C1)C(=O)C3=CC=CC=C3N2CCCN)C
Method in brief: as §1

Measured: log2 fold change

CUX1 isoform 2 (UniProt Q13948)
Chain of UniProt Q13948 (Q13948 whole entry, looked up): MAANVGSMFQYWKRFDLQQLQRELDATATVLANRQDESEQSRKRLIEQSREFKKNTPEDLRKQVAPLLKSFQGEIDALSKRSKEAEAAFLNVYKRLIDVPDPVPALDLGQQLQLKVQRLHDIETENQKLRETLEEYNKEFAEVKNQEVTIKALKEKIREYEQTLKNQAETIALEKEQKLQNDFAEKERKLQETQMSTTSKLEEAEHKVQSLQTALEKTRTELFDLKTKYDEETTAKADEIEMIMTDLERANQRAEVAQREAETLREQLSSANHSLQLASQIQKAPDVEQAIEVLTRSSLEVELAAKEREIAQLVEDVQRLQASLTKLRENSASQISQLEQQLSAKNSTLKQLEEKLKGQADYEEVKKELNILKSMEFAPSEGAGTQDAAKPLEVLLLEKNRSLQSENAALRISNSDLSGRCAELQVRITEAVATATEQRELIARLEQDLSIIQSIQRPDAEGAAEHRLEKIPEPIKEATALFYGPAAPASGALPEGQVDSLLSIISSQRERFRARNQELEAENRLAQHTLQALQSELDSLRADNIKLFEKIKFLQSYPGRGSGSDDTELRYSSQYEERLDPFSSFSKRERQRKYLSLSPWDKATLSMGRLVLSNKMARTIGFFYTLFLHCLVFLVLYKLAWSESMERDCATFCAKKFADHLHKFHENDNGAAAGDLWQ
inactive: erlotinib -0.025 | [1] 0.017 | [2] 0.012 | [3] 0.036 | [4] 0.014 | [5] -0.031 | [6] -0.043 | [7] 0.009 | [8] -0.009 | [9] -0.031 | IRAK-1-4 Inhibitor I 0.042 | ibrutinib 0.017 | [10] -0.032 | ralimetinib 0.036 | [11] -0.101 | [12] 0.045 | [13] 0.042 | pinometostat 0.055 | [14] 0.013 | [15] 0.049

DTWD1 (UniProt Q8N5C7)
Chain of UniProt Q8N5C7 (Q8N5C7 whole entry, looked up): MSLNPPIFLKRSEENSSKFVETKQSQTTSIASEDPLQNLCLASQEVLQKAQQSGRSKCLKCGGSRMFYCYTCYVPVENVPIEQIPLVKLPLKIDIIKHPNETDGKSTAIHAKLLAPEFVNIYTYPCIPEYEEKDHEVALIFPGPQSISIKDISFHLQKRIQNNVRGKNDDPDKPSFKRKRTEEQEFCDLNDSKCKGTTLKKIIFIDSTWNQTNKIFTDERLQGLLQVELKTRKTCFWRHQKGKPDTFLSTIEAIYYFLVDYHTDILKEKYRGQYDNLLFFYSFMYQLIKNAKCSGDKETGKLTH
inactive: erlotinib 0.072 | [1] 0.007 | [2] 0.002 | [3] -0.122 | [4] 0.018 | [5] 0.017 | [6] -0.039 | [7] 0.023 | [8] 0.016 | [9] 0.044 | IRAK-1-4 Inhibitor I 0.043 | ibrutinib 0.014 | [10] 0.076 | ralimetinib 0 | [11] -0.022 | [12] 0.161 | [13] -0.021 | pinometostat -0.026 | [14] -0.109 | [15] 0.136

EHD2 (UniProt Q9NZN4)
Chain of UniProt Q9NZN4 (Q9NZN4 whole entry, looked up): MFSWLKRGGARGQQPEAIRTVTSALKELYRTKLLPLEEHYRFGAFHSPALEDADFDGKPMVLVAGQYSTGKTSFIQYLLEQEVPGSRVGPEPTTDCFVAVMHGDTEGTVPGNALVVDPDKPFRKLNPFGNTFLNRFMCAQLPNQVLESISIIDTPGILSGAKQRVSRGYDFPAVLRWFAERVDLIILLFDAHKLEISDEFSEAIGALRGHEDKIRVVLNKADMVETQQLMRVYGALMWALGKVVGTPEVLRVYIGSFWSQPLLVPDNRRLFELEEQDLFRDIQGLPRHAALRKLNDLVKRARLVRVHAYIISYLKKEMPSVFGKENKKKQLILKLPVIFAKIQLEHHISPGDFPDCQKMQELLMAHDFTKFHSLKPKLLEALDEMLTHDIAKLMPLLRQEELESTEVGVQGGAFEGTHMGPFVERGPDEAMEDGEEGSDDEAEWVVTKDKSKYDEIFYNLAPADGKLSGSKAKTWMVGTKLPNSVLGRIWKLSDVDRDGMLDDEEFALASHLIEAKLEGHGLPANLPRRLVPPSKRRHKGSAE
inactive: erlotinib -0.044 | [1] 0.025 | [2] 0.013 | [3] -0.077 | [4] 0.007 | [5] -0.01 | [6] -0.003 | [7] 0.01 | [8] -0.008 | [9] 0.041 | IRAK-1-4 Inhibitor I 0.009 | ibrutinib 0.008 | [10] -0.038 | ralimetinib 0.003 | [11] -0.033 | [12] 0.002 | [13] 0.036 | pinometostat -0.044 | [14] 0.003 | [15] 0.001

ECPAS (UniProt Q5VYK3)
Chain of UniProt Q5VYK3 (Q5VYK3 whole entry, looked up): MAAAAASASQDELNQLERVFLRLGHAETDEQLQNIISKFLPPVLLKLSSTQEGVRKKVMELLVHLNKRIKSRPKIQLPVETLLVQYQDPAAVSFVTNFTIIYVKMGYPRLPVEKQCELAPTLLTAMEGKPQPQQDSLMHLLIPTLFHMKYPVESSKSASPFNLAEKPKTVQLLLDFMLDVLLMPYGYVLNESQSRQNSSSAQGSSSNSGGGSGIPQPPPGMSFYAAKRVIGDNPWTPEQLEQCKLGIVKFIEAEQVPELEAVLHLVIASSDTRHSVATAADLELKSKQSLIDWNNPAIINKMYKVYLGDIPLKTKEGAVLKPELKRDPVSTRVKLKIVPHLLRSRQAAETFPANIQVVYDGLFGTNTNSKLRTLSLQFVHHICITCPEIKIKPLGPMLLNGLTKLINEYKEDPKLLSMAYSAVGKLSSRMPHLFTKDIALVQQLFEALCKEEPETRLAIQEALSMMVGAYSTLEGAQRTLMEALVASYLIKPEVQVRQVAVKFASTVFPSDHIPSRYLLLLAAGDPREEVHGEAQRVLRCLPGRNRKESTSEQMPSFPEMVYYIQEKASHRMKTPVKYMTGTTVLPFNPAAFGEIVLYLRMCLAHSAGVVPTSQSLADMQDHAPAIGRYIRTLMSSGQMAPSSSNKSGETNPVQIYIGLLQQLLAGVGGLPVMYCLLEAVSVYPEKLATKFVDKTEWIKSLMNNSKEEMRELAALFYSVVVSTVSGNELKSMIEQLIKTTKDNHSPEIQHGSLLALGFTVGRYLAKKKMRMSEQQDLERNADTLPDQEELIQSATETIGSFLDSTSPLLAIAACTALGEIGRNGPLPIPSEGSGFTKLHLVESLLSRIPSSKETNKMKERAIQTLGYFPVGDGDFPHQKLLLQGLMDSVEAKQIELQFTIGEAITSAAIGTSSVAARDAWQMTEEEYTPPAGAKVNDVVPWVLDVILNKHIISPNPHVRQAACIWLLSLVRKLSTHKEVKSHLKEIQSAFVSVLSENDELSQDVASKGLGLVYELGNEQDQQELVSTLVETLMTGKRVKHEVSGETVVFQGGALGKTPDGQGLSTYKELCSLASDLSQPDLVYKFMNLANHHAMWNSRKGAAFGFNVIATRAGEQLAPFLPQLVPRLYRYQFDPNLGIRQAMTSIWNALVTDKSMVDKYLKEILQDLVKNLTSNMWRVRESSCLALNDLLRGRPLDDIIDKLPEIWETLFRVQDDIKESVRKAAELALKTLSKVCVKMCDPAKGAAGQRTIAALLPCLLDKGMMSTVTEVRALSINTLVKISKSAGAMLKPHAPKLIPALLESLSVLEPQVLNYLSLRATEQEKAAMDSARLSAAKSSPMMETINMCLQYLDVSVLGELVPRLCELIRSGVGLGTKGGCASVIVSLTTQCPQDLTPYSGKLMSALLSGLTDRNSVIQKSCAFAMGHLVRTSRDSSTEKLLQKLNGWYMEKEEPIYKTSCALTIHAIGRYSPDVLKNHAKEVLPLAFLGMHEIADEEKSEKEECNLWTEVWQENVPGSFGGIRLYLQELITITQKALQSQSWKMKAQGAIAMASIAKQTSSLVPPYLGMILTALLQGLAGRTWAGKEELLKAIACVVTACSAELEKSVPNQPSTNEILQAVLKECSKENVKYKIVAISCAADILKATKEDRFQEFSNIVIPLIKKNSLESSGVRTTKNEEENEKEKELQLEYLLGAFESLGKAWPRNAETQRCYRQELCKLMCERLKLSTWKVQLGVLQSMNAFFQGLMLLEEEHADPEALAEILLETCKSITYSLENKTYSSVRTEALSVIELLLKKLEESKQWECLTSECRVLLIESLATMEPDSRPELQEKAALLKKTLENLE
active: [13] 0.564
inactive: erlotinib 0.058 | [1] 0.087 | [2] 0.001 | [3] -0.06 | [4] 0.042 | [5] 0.009 | [6] 0.048 | [7] -0.01 | [8] -0.028 | [9] -0.018 | IRAK-1-4 Inhibitor I -0.117 | ibrutinib -0.09 | [10] 0.009 | ralimetinib 0.082 | [11] -0.139 | [12] -0.094 | pinometostat 0.055 | [14] 0.021 | [15] 0.092
